Data published in the supplement of paper PMC12636033.
± gives the standard deviation of the averaged measurements. Whole data set: some 33,000 sequences, median “E-score (rank enrichment, -0.5 to 0.5)” near -0.0028, cut for the highest 2% near 0.23. What follows is part of a selection rich in the highest values, with near analogues and random picks from the rest.

Each sequence was assayed on 2Sb-muMax20 (muMax20 with two 1,3-bis(methyl)benzene Cys staples, A13C/A17C and Q88C/A92C, C-terminal Lys) (assay: PBM 8-mer E-score (E-score (rank enrichment, -0.5 to 0.5)); higher = stronger preferential binding).
Method: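 Protein binding microarray (universal PBM chip covering all 10-mers in fixed probe flanks) with chemically synthesized human Max(13-93) bHLH-LZ analogs (not full-length Max) bearing noncanonical residues (hArg, Tha, Aib, Nle at 65) and aromatic Cys staples. Read-out per 8-mer (and its reverse complement): E-score (rank-based enrichment, -0.5 to 0.5) and Z-score of median probe intensity.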

| Sequence | PBM 8-mer E-score |
| --- | --- |
| CATAATAA | 0.123 ± 0.049 |
| CTTAATTC | 0.173 ± 0.039 |
| AACGTGGA | 0.0893 ± 0.031 |
| CCTACCCC | 0.248 ± 0.062 |
| GTTGATTA | 0.259 ± 0.0094 |
| AGTAACCC | 0.0955 ± 0.019 |
| GAGTCGGA | -0.0932 ± 0.037 |
| ATTATACC | 0.237 ± 0.011 |
| AATTCCCC | 0.162 ± 0.019 |
| ATCCCACC | 0.193 ± 0.054 |
| CAATAAAC | 0.0373 ± 0.052 |
| GAGTGCAC | -0.0155 ± 0.11 |
| GTGCATCA | 0.0577 ± 0.073 |
| AATATGAC | 0.166 ± 0.012 |
| ATTGGGAA | 0.192 ± 0.0077 |
| GCCCCACA | 0.156 ± 0.1 |
| GATTAATA | 0.258 ± 0.041 |
| CCTGAGCC | -0.241 ± 0.074 |
| ATAGTAAT | 0.0828 ± 0.014 |
| CAGAAAAA | -0.0726 ± 0.05 |
| ATTCATTC | 0.249 ± 0.029 |
| TCTCCGCA | -0.148 ± 0.043 |
| CCAACGTA | -0.0251 ± 0.052 |
| TACGAGGA | 0.169 ± 0.069 |
| ATATATGG | 0.279 ± 0.025 |

| Sequence | PBM 8-mer E-score |
| --- | --- |
| ACGCGGTC | -0.0575 ± 0.016 |
| AAAAACAA | 0.158 ± 0.049 |
| ATGGGGAC | 0.108 ± 0.083 |
| AGAAACAA | 0.252 ± 0.0078 |
| ACCCAAAA | -0.0026 ± 0.17 |
| ATTCGGCA | -0.0961 ± 0.057 |
| AACGGCGA | -0.0512 ± 0.014 |
| AAATAGTA | 0.175 ± 0.0028 |
| ATACGCAG | -0.0883 ± 0.0056 |
| ACATGTTC | 0.144 ± 0.088 |
| GGCCGCAC | -0.0381 ± 0.06 |
| TCGAAGAA | 0.0801 ± 0.041 |
| AGCGTGGC | -0.119 ± 0.04 |
| ATAATGTC | 0.238 ± 0.021 |
| TCCGTCGA | -0.0858 ± 0.034 |
| ATAAATTA | 0.307 ± 0.014 |
| AACGTGGG | 0.196 ± 0.0051 |
| CAATGCTA | 0.00426 ± 0.07 |
| GCAATTGC | 0.031 ± 0.021 |
| AACCCATG | 0.106 ± 0.067 |
| ACACGTAG | 0.0467 ± 0.016 |
| CTACAACA | 0.0685 ± 0.041 |
| GCACGGTA | -0.226 ± 0.0061 |
| CTATACCA | 0.214 ± 0.036 |
| TAGTGGGA | 0.038 ± 0.0028 |

| Sequence | PBM 8-mer E-score |
| --- | --- |
| GATGTTTA | 0.12 ± 0.03 |
| GGGAAGGA | 0.0711 ± 0.073 |
| ACAGTCAC | 0.0067 ± 0.018 |
| TATAACCA | 0.125 ± 0.024 |
| CCTTTCAC | 0.0485 ± 0.022 |
| ATTACCCC | 0.226 ± 0.0063 |
| ATATATCA | 0.18 ± 0.048 |
| ACTCTGCT | -0.214 ± 0.017 |
| ATACTAAA | 0.274 ± 0.073 |
| CTTGGAAC | 0.128 ± 0.018 |
| CACGTGTC | 0.366 ± 0.032 |
| AATGCAAG | 0.134 ± 0.016 |
| GGGTACAA | 0.0409 ± 0.026 |
| AGTGGGAG | -0.0115 ± 0.017 |
| ATGAGGTG | 0.103 ± 0.034 |
| ACGTGTAG | -0.0126 ± 0.035 |
| AGTGGGCA | 0.0757 ± 0.023 |
| ACTACTAC | 0.0819 ± 0.046 |
| ATGGGGTC | 0.0475 ± 0.043 |
| AGGGAAAT | 0.264 ± 0.019 |
| ATGTAACA | 0.242 ± 0.031 |
| AGTGATTA | 0.0652 ± 0.034 |
| AACAAGTC | 0.232 ± 0.0046 |
| AGTGCTGC | -0.166 ± 0.021 |
| CCGCTGTA | -0.00727 ± 0.018 |

| Sequence | PBM 8-mer E-score |
| --- | --- |
| CATTGCTA | 0.102 ± 0.021 |
| AGCCTAGA | -0.0899 ± 0.028 |
| AGACGTAA | 0.0336 ± 0.059 |
| AATACGTA | 0.231 ± 0.019 |
| TAGACCCA | 0.243 ± 0.021 |
| CAACCGGG | -0.22 ± 0.053 |
| ATGCGGGC | -0.00019 ± 0.029 |
| TAAAACAA | -0.00029 ± 0.077 |
| CATAGATG | -0.111 ± 0.065 |
| CTGTCATC | 0.0122 ± 0.062 |
| ACATGTAG | 0.275 ± 0.021 |
| AGATGTTG | -0.0885 ± 0.12 |
| AATAGGGC | -0.00932 ± 0.054 |
| GCAGGAAA | 0.00101 ± 0.013 |
| GAGCAATC | -0.0835 ± 0.0098 |
| AAAGCAAC | 0.0449 ± 0.04 |
| AGGGGTGA | 0.16 ± 0.05 |
| ATCTTGTA | -0.0155 ± 0.031 |
| GGAAATAC | -0.0227 ± 0.051 |
| ATGATACA | 0.255 ± 0.0028 |
| TCCCTTCA | 0.0279 ± 0.022 |
| ACGGGTAA | 0.0152 ± 0.05 |
| GCCAATTA | 0.127 ± 0.041 |
| ATAAACAC | 0.0999 ± 0.056 |
| ACCGGCGT | -0.189 ± 0.05 |

| Sequence | PBM 8-mer E-score |
| --- | --- |
| ACATGTGG | 0.246 ± 0.04 |
| TATGAATA | 0.211 ± 0.052 |
| AAAAGTAT | 0.083 ± 0.012 |
| ACATGGGA | 0.0654 ± 0.083 |
| TACCCTCA | 0.0472 ± 0.026 |
| AGTCGCAT | 0.00112 ± 0.0029 |
| CGGTAGCA | 0.0259 ± 0.0084 |
| GGAGAGAA | -0.0248 ± 0.093 |
| ATTGGGCC | -0.04 ± 0.093 |
| ATGGGAAA | 0.00532 ± 0.065 |
| CTATGAAA | 0.122 ± 0.039 |
| GGTCTCTA | -0.0733 ± 0.014 |
| TTAATCAA | 0.0337 ± 0.0076 |
| CGAGGCCC | -0.00116 ± 0.04 |
| GTATAAAC | 0.186 ± 0.0026 |
| AACCCATA | 0.229 ± 0.016 |
| ATATGCCG | -0.076 ± 0.083 |
| AGCCGCGG | -0.23908 ± 0.00016 |
| CAGGACCA | -0.196 ± 0.036 |
| AGTAGAAA | 0.1174 ± 0.00047 |
| ATCCACCG | -0.1554 ± 0.001 |
| AAGTATAC | 0.236 ± 0.038 |
| CCAAACTA | 0.234 ± 0.0031 |
| GTAATTGA | 0.0929 ± 0.019 |
| CGGGGATA | 0.0352 ± 0.012 |

| Sequence | PBM 8-mer E-score |
| --- | --- |
| AATACGCT | 0.188 ± 0.045 |
| AGTTTATC | 0.182 ± 0.027 |
| GAAATTTC | 0.245 ± 0.17 |
| AGATGCGC | 0.0628 ± 0.014 |
| ACGCTGAC | -0.0415 ± 0.018 |
| GCGGGGAA | 0.247 ± 0.02 |
| CAACACCG | -0.202 ± 0.036 |
| CACACAAA | 0.167 ± 0.033 |
| CGGGGTAG | 0.147 ± 0.071 |
| AAGACACG | 0.23 ± 0.029 |
| ACATGGGG | 0.267 ± 0.045 |
| CGGCGTGA | -0.113 ± 0.017 |
| TACCGAGA | -0.0899 ± 0.043 |
| ACAGGATA | 0.046 ± 0.059 |
| ACCATAAG | 0.0575 ± 0.0016 |
| AATCCCCA | 0.258 ± 0.01 |
| AATGGCGA | 0.135 ± 0.067 |
| TACAACAA | 0.268 ± 0.0087 |
| CATAAATA | 0.293 ± 0.029 |
| ATATAACG | 0.288 ± 0.0086 |
| ATTAACTC | 0.136 ± 0.005 |
| ATTATAAT | 0.141 ± 0.034 |
| AAACCCTC | 0.0564 ± 0.037 |
| AACCCCCA | -0.318 ± 0.021 |
| CCCGACAC | -0.0833 ± 0.071 |

| Sequence | PBM 8-mer E-score |
| --- | --- |
| GTACAAAA | 0.27 ± 0.0082 |
| ACCCCAGT | 0.336 ± 0.028 |
| GCGGGGGA | 0.0111 ± 0.068 |
| AATGTGGC | 0.0323 ± 0.0018 |
| ATAACTTC | 0.1632 ± 0.00065 |
| AGCCTATG | -0.168 ± 0.032 |
| CATTCGAG | 0.0428 ± 0.017 |
| ATAATGGC | 0.012 ± 0.012 |
| GATTTCCC | 0.0913 ± 0.071 |
| ATGAAGGA | 0.0372 ± 0.02 |
| ATCATGAG | 0.0432 ± 0.081 |
| CTTTTGTA | 0.136 ± 0.035 |
| ATTCCAAT | -0.0251 ± 0.027 |
| GTGATTAA | 0.234 ± 0.019 |
| ACTTTCGA | 0.0801 ± 0.036 |
| CTAATGTC | -0.0718 ± 0.018 |
| ATCTCGAC | -0.0985 ± 0.011 |
| CTGATACA | -0.049 ± 0.059 |
| CTAAAGCC | 0.0237 ± 0.016 |
| ATGCTGAA | 0.0724 ± 0.024 |
| GACCCCAC | 0.0665 ± 0.09 |
| CATGGCAA | -0.0308 ± 0.0076 |
